We go through 47 compounds from ChEMBL document CHEMBL3988442, “University of Dundee, Small-Polar-MMV Screening Library” (2021).

This assay deals with Trypanosoma brucei. Nature of the assay: Trypanosoma brucei 72 hour study. Format: functional, organism-based. The arrangement: scale not given: in the data most compounds retested in dose-response had high values.

The campaign covered roughly 66,000 compounds. About 960 (1.5%) showed an effect of 50% or more. The sample holds strong results, similar compounds and a random draw of the others, so the mix is not that of the screen.

In the case of `CC1=C[C@@H](CN2CCCC2)[C@H](C(C)C)C[C@H]1Cc1nnc(C)o1`, where the note is “30 µM, 30.03 µM”, the “Percent Effect” value is listed as 17.59%.

With `Cc1cc(C)c2cc(CNCC3CCCO3)c3nn(C)c(=O)n3c2c1` (centres undefined), the “Percent Effect” value (30.3 µM, […]) is given as 73.49%.

As for `O=C(NCc1ccnc(C2CCCOC2)n1)c1cccs1` (centres undefined), the “Percent Effect” value (30.3 µM, […]) is reported as -2.313%.

As for `O=C(Nc1cccnc1)[C@@H]1CCO[C@@H]2CCN(Cc3cccnc3)C[C@@H]21.O=C(O)C(F)(F)F.O=C(O)C(F)(F)F.O=C(O)C(F)(F)F`, under “30 µM, 30.03 µM”, the “Percent Effect” value is -27.43%.

On to `COc1ccc(-c2ccc(C3CNCCO3)nc2)cc1.Cl` (centres undefined), for which the “Percent Effect” value (30.3 µM, […]) is recorded as -17.4%.

With `O=C(NCCN1CCCC1)c1cc2c(s1)CCN2C(=O)c1ccccc1`, where the note is “30.3 µM, […]”, the “Percent Effect” value is -8.761%.

On to `Cc1oncc1C(=O)N1CC2CC1(C(=O)N(C)C)C2`, for which the “Percent Effect” value (30.3 µM, […]) is listed as -15.18%.

As to `O=C(C1CCOCC1)N1C[C@H]2C[C@H](OCc3ccccc3)C[C@H]2C1`, the “Percent Effect” value (30.3 µM, […]) is 32.35%.

Consider `CN(C)CCOCC1CN(Cc2ccsc2)Cc2nnn(C)c21.O=C(O)C(F)(F)F.O=C(O)C(F)(F)F` (centres undefined), for which the “Percent Effect” value (30.3 µM, […]) was -20.25%.

Take `Cc1nccn1C1CCCN(C(=O)c2ccc(N(C)C)nn2)C1` (centres undefined): where the note is “30.3 µM, […]”, the “Percent Effect” value is on record as -14.31%.

Regarding `Cc1nccn1C1CCCN(C(=O)c2ccc(N(C)C)nc2)C1` (centres undefined), the “Percent Effect” value (30 µM, 30.03 µM) is reported as 59.27%.

As for `Cc1cc(C)n(C2CCCN(C(=O)c3ccc(NC4CC4)nc3)C2)n1` (centres undefined), the “Percent Effect” value (30 µM, 30.03 µM) amounted to 3.181%.

For the compound `CN(C)c1ccc(C(=O)N2CCCC(n3cccn3)C2)cn1` (centres undefined), the “Percent Effect” value (30.3 µM, […]) is -20.71%.

In the case of `Cc1nc(C)n(C2CCCN(C(=O)c3ccc(NC4CC4)nc3)C2)n1` (centres undefined), the “Percent Effect” value (30 µM, 30.03 µM) is on record as 56.19%.

For the compound `Cc1nc(C)n(C2CCCN(C(=O)c3ccc(O)nc3)C2)n1` (centres undefined), the “Percent Effect” value (10 µM) is on record as -79.94%.

For the compound `CN(C)CCCN(C)C1CCN(c2cccc(-c3cscn3)c2)CC1`, the “Percent Effect” value (30.3 µM, […]) worked out at 17.15%.

On to `O=C1CCCN1c1cccc(N2CCC(NCCc3cscn3)CC2)c1`, for which the “Percent Effect” value (30.3 µM, […]) was 6.374%.

In the case of `CN(Cc1nccs1)C1CCN(c2cccc(-c3cscn3)c2)CC1`, the “Percent Effect” value (30.3 µM, […]) is on record as -33.72%.

As to `CC(C)CC(C)NC1CCN(c2cccc(-c3cscn3)c2)CC1` (centres undefined), the “Percent Effect” value (30 µM, 30.03 µM) is -3.57%.

For the compound `c1cc(-c2cscn2)cc(N2CCC(NCCc3cccs3)CC2)c1`, the “Percent Effect” value (30.3 µM, […]) is recorded as 64.97%.

As for `c1ccc(-c2cccc(N3CCC(NCCc4cscn4)CC3)c2)cc1`, for the setting “30.3 µM, […]”, the “Percent Effect” value turned out to be 99.95%.

In the case of `CC1(c2ccc(Br)cc2)CC(=O)N(CC(N)=O)C1=O` (centres undefined), for the setting “30.3 µM, […]”, the “Percent Effect” value was -17.28%.

Consider `Cn1cc(C(=O)CC2CCCN2C(=O)c2cccc3ncccc23)cn1` (centres undefined), for which the “Percent Effect” value (30.3 µM, […]) was -17.51%.

Consider `Cc1ccc(C(=O)NCCC2CN(C3CCCC3)CCO2)c(C)c1` (centres undefined), for which the “Percent Effect” value (30 µM, 30.03 µM) is 0.3212%.

As to `O=C(c1cc2c(Cl)cccc2[nH]1)N1CCN(CCc2ccccn2)CC1`, the “Percent Effect” value (30 µM, 30.03 µM) is listed as 6.57%.

For `CCOC(=O)c1ccc(S(=O)(=O)NCc2cccnc2N(C)C)cc1`, the “Percent Effect” value (10 µM) was -42.9%.

`Cc1ccc(CCC(=O)N(C)CCN2CCOCC2)c(C)c1`: the “Percent Effect” value (30 µM, 30.03 µM) was determined as 15.97%.

`Cl.Cn1nc(C2CCCN(Cc3ccc(F)cc3)C2)c2nccnc21` (centres undefined): the “Percent Effect” value (30.3 µM, […]) was found to be 4.536%.

Regarding `CCOc1ccc(CN2CCCC(c3cc4ncccc4[nH]3)C2)cc1` (centres undefined), the “Percent Effect” value (30.3 µM, […]) is reported as 100.2%.

With `CCOc1nnc(CN2CCCC(c3nc4ccccc4[nH]3)C2)s1` (centres undefined), where the note is “30 µM, 30.03 µM”, the “Percent Effect” value is -9.691%.

Take `CC(=O)Nc1ccc(CN2CCCC(c3cc4ncccc4[nH]3)C2)cc1` (centres undefined): the “Percent Effect” value (30.3 µM, […]) came out at 8.67%.

Turning to `CCOc1ccc(CN2CCN(C(=O)c3cc(C4CC4)[nH]n3)CC2)cc1`, the “Percent Effect” value by setting is: (30.3 µM, […]) -13.15%; (10 mM, 10 mM as filed; unlikely as a test dose) -41.12%.

`Fc1ccc(CN2CCCC(c3cc4ncccc4[nH]3)C2)cc1` (centres undefined): for the setting “30.3 µM, […]”, the “Percent Effect” value is recorded as 55.67%.

With `O=S(=O)(C1CC1)N1Cc2nccn2CC(Cn2cncn2)C1` (centres undefined), the “Percent Effect” value (30.3 µM, […]) was -41.46%.

For `CC1c2ncc(CN3CCN(C)CC3)n2CCN1Cc1ccc(F)cc1.O=C(O)C(F)(F)F.O=C(O)C(F)(F)F.O=C(O)C(F)(F)F` (centres undefined), the “Percent Effect” value (30.3 µM, […]) is given as -44.2%.

For the compound `CN(Cc1ccco1)[C@@H]1CN(C(=O)c2cnccn2)C[C@@H]2CCCO[C@@H]21.O=C(O)C(F)(F)F`, for the setting “30 µM, 30.03 µM”, the “Percent Effect” value is listed as -17.24%.

`COc1cc(N2CCC3(CCN(Cc4csc(C)n4)C3=O)C2)ncn1.O=C(O)C(F)(F)F` (centres undefined): where the note is “30.3 µM, […]”, the “Percent Effect” value is given as -84.03%.

`COCC1COCCC12CCN(S(=O)(=O)c1cccnc1)CC2.O=C(O)C(F)(F)F` (centres undefined): the “Percent Effect” value (30.3 µM, […]) is listed as -13.71%.

In the case of `O=C(COc1ccc2c(c1)CCC2)NS(=O)(=O)c1cccnc1`, the “Percent Effect” value (10 µM) was -70.49%.

`Cc1ccc(N2CC[C@@H]3[C@@H]2CCN3C(=O)Cc2ccccc2)nn1.O=C(O)C(F)(F)F`: under “30.3 µM, […]”, the “Percent Effect” value is on record as -46.46%.

As to `O=C(c1cccc(Cn2ccnc2)c1)N1CCCC(n2cccn2)C1` (centres undefined), the “Percent Effect” value (30.3 µM, […]) is 2.699%.

`Cc1nc(COc2ccc(CNCC3CN(C)CCO3)cc2)cs1` (centres undefined): the “Percent Effect” value (30.3 µM, […]) is reported as -2.349%.

`CN1CCOC(CNCc2ccc(OCc3ccccn3)cc2)C1` (centres undefined): the “Percent Effect” value is given as 56.06% (30.3 µM, […]) and -23.3% (10 mM, 10 mM as filed; unlikely as a test dose).

As for `CN1CCOC(CNCc2cccc(OCc3ccccn3)c2)C1` (centres undefined), the “Percent Effect” value (30 µM, 30.03 µM) is recorded as -14.98%.

Regarding `CCN1CCOC(CNCc2ccc(OCc3ccccn3)cc2)C1` (centres undefined), the “Percent Effect” value (10 µM) was -32.81%.

With `Cc1nc(CNCC2CN(C)CCO2)cs1` (centres undefined), the “Percent Effect” value (30.3 µM, […]) is reported as 3.844%.

`Cc1ccc(OCc2nc(CNCC3CN(C)CCO3)cs2)cc1` (centres undefined): the “Percent Effect” value (10 µM) is reported as 77.03%.
